In PubChem BioAssay (NCI):
This is part of a sample that, as a whole, favours compounds with a hit. Of some 83,000 tested, about 20% had one in any assay.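 Method: cells in 96-well plates; compound added at one concentration; 48 h incubation; percent growth measured; values under 10 scored active.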 Unmarked numbers belong to inactive results. Active and inactive are the calls of the source.

Assays:
Assay in all cases: NCI-60 one-dose screen, 48 h (100 = growth as untreated, 0 = no growth, -100 = all killed)
Settings in all cases: 10 µM unless noted
DU-145 prostate = test system: DU-145 prostate
K-562 leukemia = test system: K-562 leukemia
MALME-3M melanoma = test system: MALME-3M melanoma
MDA-MB-231 breast = test system: MDA-MB-231 breast
RXF 393 renal = test system: RXF 393 renal
SF-268 CNS = test system: SF-268 CNS
SF-295 CNS = test system: SF-295 CNS
SF-539 CNS = test system: SF-539 CNS
UACC-257 melanoma = test system: UACC-257 melanoma
M14 melanoma = test system: M14 melanoma
HCT-15 colon = test system: HCT-15 colon
HT29 colon = test system: HT29 colon
SNB-75 CNS = test system: SNB-75 CNS
SNB-19 CNS = test system: SNB-19 CNS
U251 CNS = test system: U251 CNS
PC-3 prostate = test system: PC-3 prostate
SK-MEL-5 melanoma = test system: SK-MEL-5 melanoma
UACC-62 melanoma = test system: UACC-62 melanoma
LOX IMVI melanoma = test system: LOX IMVI melanoma
SK-MEL-28 melanoma = test system: SK-MEL-28 melanoma

Structure (SMILES)	growth (DU-145 prostate)	growth (K-562 leukemia)	growth (MALME-3M melanoma)	growth (MDA-MB-231 breast)	growth (RXF 393 renal)	growth (SF-268 CNS)	growth (SF-295 CNS)	growth (SF-539 CNS)	growth (UACC-257 melanoma)	growth (M14 melanoma)	growth (HCT-15 colon)	growth (HT29 colon)	growth (SNB-75 CNS)	growth (SNB-19 CNS)	growth (U251 CNS)	growth (PC-3 prostate)	growth (SK-MEL-5 melanoma)	growth (UACC-62 melanoma)	growth (LOX IMVI melanoma)	growth (SK-MEL-28 melanoma)
Cc1cc(=O)oc2cc(OCCCOc3ccc(/C=C/C(=O)Nc4ccc(Br)cc4)cc3)ccc12	67.1%	78.4%	40.4%	70.5%	57.8%	67.8%	95.1%	87.9%	91.4%	84%	82.3%	90.8%	115%	86.9%	97.8%	81.8%	85%	94.5%	67.9%	86.6%
CC(Nc1ncnc2ccc(-c3cnc4cnccn34)cc12)c1ccccc1 (stereo not given)	37.4%	48.3%	58%	64.3%	46.6%	67.7%	50.5%	66%	75.4%	77.8%	67.7%	71.1%	80.9%	56.8%	76.1%	63.8%	18.1%	53.9%	58.1%	78.7%
CC1(C)CC[C@]2(C(=O)O)CC[C@]3(C)C(=CC[C@@H]4[C@@]5(C)CC[C@H](NOCCCN)C(C)(C)[C@@H]5CC[C@]43C)[C@@H]2C1	94.7%	46.4%	91.6%	92.4%	68.8%	100%	101%	86.4%	89.2%	94.7%	64.8%	74%	97%	93.2%	69%	65.3%	61.2%	71.4%	32.4%	87.4%
CC1=C(C)C(=O)C(Nc2cccc(C)c2)=C(Br)C1=O	104%	2.13% (active)	117%	67.8%	106%	100%	100%	98.2%	84.8%	104%	98.4%	105%	67.7%	101%	101%	78.5%	90.5%	94.4%	58.1%	115%
C/C(=C(\c1ccc(O)cc1)c1ccc(OCCN2CCCCCC2)cc1)c1ccc(Cl)cc1	-86.4% (active)	5.91% (active)	-80.3% (active)	-85% (active)	-87.4% (active)	-62.5% (active)	-93.7% (active)	-91.8% (active)	-81.8% (active)	-86.5% (active)	-88.7% (active)	-72.8% (active)	-77.9% (active)	-20.6% (active)	-81.1% (active)	-69.9% (active)	-96% (active)	-85.1% (active)	-95.4% (active)	-84.1% (active)
O=C(CCCCCCNC(=O)C(O)(O)C(F)(F)F)Nc1ccc(Cl)cc1	17.6%	14.4%	9.88% (active)	36.2%	-23.7% (active)	22%	0.336% (active)	28.6%	31%	34.4%	39.1%	5.13% (active)	42.5%	31.7%	13.9%	35.3%	-28% (active)	-18.8% (active)	4.18% (active)	27%
COc1ccc(C(=O)c2c(N)c(C#N)cn2-c2ccc(Cl)cc2Cl)cc1	110%	93.6%	96.9%	90.8%	97%	100%	98.8%	102%	98.2%	91.2%	99.3%	98.5%	91%	93.1%	99.2%	95.7%	98.7%	89.6%	84%	97.9%
CCOC(=O)Nc1ccc2c(ccn2C(=O)c2cccc(F)c2)c1	29.5%	14.2%	61.7%	52.8%	19.3%	65.8%	19.6%	0.0722% (active)	74.4%	25.3%	29%	1.15% (active)	13.2%	27.8%	25.7%	42%	27.7%	32.3%	49.4%	61.5%
CNC(=O)c1cc(Oc2ccc3c(c2)sc2nc(-c4ccc(N(C)C)cc4)cn23)ccn1	20.2%	11.8%	57.5%	15.9%	13.9%	45.7%	8.54% (active)	-14% (active)	78.8%	19.1%	8.11% (active)	-16.1% (active)	17.8%	25%	13.5%	32.4%	11.9%	41.4%	0.0095% (active)	56.8%
Cc1ccc(S(=O)(=O)c2nc(-c3ccc(F)cc3)oc2S(C)(=O)=O)cc1	77%	1.76% (active)	-45.6% (active)	65%	40.3%	95.1%	95.4%	58.1%	90.3%	64%	13.4%	55.1%	87.2%	91.4%	96.1%	91.8%	98.4%	84.4%	-68.8% (active)	79.8%
Cc1cccc(N2CCN(C3=C(Cl)C(=O)c4ncccc4C3=O)CC2)c1	44.7%	9.9% (active)	24.4%	84.8%	52.2%	82.9%	101%	92.1%	61.5%	75.3%	24.8%	104%	84.3%	79.5%	85.2%	72.9%	95.2%	74.3%	24.2%	92.1%
CC(=O)Nc1cc(N2CCOCC2)c2nc(NC(=O)c3[nH]c(C)c(Cl)c3Cl)sc2c1	58.1%	81.4%	54.7%	62.2%	19.2%	93.9%	50.8%	48.7%	84.8%	72.1%	66.9%	65.1%	17.3%	83.9%	57.8%	64.3%	77.6%	94.8%	57%	67.5%
Cc1ccc(S(=O)(=O)NCCCNc2nccc(-c3[nH]c(-c4ccccc4)nc3-c3ccc(F)c(O)c3)n2)cc1	98.6%	30.4%	2.9% (active)	71.1%	97.9%	105%	94.9%	105%	23.8%	22.9%	76%	96.2%	73.9%	107%	98.2%	69.5%	38.6%	18.7%	73.8%	38.3%
CCCc1[nH]c(-c2cc(N)ccc2Cl)c2c1C(=O)CCCC2	107%	93.1%	93.7%	100%	102%	97.3%	80.8%	98.3%	104%	107%	90.6%	104%	89.2%	100%	102%	85.6%	98.1%	82.1%	107%	102%
O=C(/C=C/c1cccc(Br)c1)c1cccc(OCCCCOc2cccc(C(=O)/C=C/c3cccc(Br)c3)c2)c1	109%	90.1%	98%	101%	105%	99.9%	107%	104%	109%	93.9%	108%	117%	96.8%	94.3%	105%	104%	99.4%	98.3%	96.6%	110%
